# Assay results: PubChem BioAssay (EPA / NIEHS)
# Inconclusive results are not listed. Calls of active or inactive are those of the source. How the source made its calls, unless noted: active means hit-call score of the fitted dose curve at least 0.9, where 1 is the maximum; inactive means score below 0.9.
# What was measured:
# [1] = ATG_PBREM_CIS: Attagene CIS-FACTORIAL HepG2 Assay for human Phenobarbital-responsive Enhancer Module (PBREM) (AID 2282955); details: HepG2 PBREM cis-reporter, Attagene multiplexed transcription; actives raise or lower the signal
# How it was run: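 After a 24 h incubation with test chemical, transfected HepG2 cells yield total RNA; reporter-specific RT-PCR products are fluorescently labelled, HpaI-digested and resolved by capillary electrophoresis against ROX size standards.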
# [2] = biological target: Paired box protein Pax-6 (Homo sapiens) (UniProt P26367); test: ATG_Pax6_CIS: Attagene CIS-FACTORIAL HepG2 Assay for human Paired Box 6 (PAX6) (AID 2282956); details: HepG2 CIS-FACTORIAL PAX6 reporter transcription, RNA readout; actives raise or lower the signal
# Sequence of Paired box protein Pax-6 (Homo sapiens) (P26367 whole entry, looked up): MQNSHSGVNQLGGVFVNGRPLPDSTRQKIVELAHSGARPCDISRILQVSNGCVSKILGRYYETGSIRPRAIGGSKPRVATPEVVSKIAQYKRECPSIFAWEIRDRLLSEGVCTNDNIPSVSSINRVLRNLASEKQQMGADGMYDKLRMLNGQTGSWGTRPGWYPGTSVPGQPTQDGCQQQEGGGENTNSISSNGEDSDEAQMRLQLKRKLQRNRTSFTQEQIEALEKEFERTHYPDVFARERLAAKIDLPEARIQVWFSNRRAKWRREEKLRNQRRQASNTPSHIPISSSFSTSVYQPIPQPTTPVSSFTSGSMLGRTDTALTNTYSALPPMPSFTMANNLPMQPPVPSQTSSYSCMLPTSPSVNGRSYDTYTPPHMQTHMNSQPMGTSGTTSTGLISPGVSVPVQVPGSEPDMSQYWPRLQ
# How it was run: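 HepG2 cells transiently transfected with cis-promoter-driven multiplexed reporter units sensing endogenous transcription factor activity; 24 h chemical exposure. Reporter mRNA quantified by RT-PCR, 6-FAM labelling, HpaI digestion and capillary electrophoresis; bidirectional fit versus DMSO baseline.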
# [3] = ATG_PXRE_CIS: Attagene CIS-FACTORIAL HepG2 Assay for human Pregnane X Receptor Element (PXRE) (AID 2282957); details: HepG2 Attagene CIS-FACTORIAL PXRE reporter, mRNA; actives raise or lower the signal
# How it was run: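 HepG2 cells transiently transfected with cis-element-driven multiplexed reporter units; after 24 h chemical exposure, reporter mRNA measured by RT-PCR, 6-FAM labelling, HpaI digestion and capillary electrophoresis. Bidirectional fitting relative to DMSO.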
# [4] = ATG_PPRE_CIS: Attagene CIS-FACTORIAL HepG2 Assay for human Peroxisome Proliferator-activated Response Element (PPRE) (AID 2282958); details: HepG2 PPRE cis-element reporter, Attagene transcription factor profiling; actives raise or lower the signal
# How it was run: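 Multiplexed reporter transcription units under cis-regulatory promoters were transfected into HepG2 cells to capture endogenous factor activity. A 24 h incubation preceded RNA isolation and fluorescent RT-PCR fragment analysis.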
# [5] = ATG_RORE_CIS: Attagene CIS-FACTORIAL HepG2 Assay for human RAR-related Orphan Receptor Element (RORE) (AID 2282959); details: HepG2 Attagene cis-factorial RORE reporter, mRNA; actives raise or lower the signal
# How it was run: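 Fluorescence intensity of reporter-specific cDNA fragments, separated by capillary electrophoresis, gives the signal. Source: HepG2 liver cells transiently transfected with cis-element reporters and exposed 24 h; DMSO-normalized bidirectional fit.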
# [6] = ATG_Sox_CIS: Attagene CIS-FACTORIAL HepG2 Assay for human SRY-box transcription factor (SOX) (AID 2282960); details: HepG2 Attagene cis-factorial SOX reporter, mRNA; actives raise or lower the signal
# How it was run: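 After 24 h of chemical treatment, transfected HepG2 reporter cells are lysed for total RNA. Transcript levels come from RT-PCR with labelled primer extension and capillary electrophoresis, analysed bidirectionally versus DMSO.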
# [7] = biological target: Transcription factor Sp1 (Homo sapiens) (UniProt P08047); test: ATG_Sp1_CIS: Attagene CIS-FACTORIAL HepG2 Assay for human Specificity Protein 1 (Sp1) (AID 2282961); details: HepG2 Sp1 cis-reporter transcription, actives raise or lower the signal
# Sequence of Transcription factor Sp1 (Homo sapiens) (P08047 whole entry, looked up): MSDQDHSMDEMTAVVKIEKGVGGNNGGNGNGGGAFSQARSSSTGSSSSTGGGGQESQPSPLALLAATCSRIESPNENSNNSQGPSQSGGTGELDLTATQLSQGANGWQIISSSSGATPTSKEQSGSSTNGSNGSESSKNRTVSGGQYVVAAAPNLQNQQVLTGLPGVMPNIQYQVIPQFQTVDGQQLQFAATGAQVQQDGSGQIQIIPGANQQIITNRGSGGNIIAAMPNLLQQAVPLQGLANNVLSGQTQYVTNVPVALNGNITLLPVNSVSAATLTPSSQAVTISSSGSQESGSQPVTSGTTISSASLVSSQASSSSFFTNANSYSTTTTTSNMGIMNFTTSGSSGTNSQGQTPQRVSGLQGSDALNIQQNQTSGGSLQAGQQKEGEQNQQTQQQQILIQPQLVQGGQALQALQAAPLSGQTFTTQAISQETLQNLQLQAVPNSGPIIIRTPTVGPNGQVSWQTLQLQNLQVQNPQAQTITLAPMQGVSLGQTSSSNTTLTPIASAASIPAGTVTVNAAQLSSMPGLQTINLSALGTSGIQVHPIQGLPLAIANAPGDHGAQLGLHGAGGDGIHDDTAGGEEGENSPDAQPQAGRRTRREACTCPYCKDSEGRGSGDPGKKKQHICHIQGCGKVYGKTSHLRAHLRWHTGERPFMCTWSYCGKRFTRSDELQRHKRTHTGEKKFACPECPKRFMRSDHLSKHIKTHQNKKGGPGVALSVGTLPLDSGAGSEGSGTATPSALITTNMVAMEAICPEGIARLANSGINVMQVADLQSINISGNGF
# How it was run: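 Sp1-driven reporter mRNA, read as capillary electrophoresis fluorescence after RT-PCR, in transiently transfected HepG2 cells dosed for 24 h; signal change in either direction relative to DMSO.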
# [8] = ATG_SREBP_CIS: Attagene CIS-FACTORIAL HepG2 Assay for human Sterol Regulatory Element Binding (SREBP) (AID 2282962); details: HepG2 Attagene cis-factorial SREBP reporter, mRNA; actives raise or lower the signal
# How it was run: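 HepG2 cells transiently transfected with multiplexed cis-promoter reporter units sensing endogenous transcription factors; reporter mRNA measured 24 h after dosing by RT-PCR, 6-FAM labeling, HpaI digestion and capillary electrophoresis. Bidirectional fit versus DMSO.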
# [9] = biological target: Signal transducer and activator of transcription 3 (Homo sapiens) (UniProt P40763); test: ATG_STAT3_CIS: Attagene CIS-FACTORIAL HepG2 Assay for human Signal Transducer and Activator of Transcription 3 (STAT3) (AID 2282963); details: HepG2, Attagene cis-factorial STAT3 reporter transcription; actives raise or lower the signal
# Sequence of Signal transducer and activator of transcription 3 (Homo sapiens) (P40763 whole entry, looked up): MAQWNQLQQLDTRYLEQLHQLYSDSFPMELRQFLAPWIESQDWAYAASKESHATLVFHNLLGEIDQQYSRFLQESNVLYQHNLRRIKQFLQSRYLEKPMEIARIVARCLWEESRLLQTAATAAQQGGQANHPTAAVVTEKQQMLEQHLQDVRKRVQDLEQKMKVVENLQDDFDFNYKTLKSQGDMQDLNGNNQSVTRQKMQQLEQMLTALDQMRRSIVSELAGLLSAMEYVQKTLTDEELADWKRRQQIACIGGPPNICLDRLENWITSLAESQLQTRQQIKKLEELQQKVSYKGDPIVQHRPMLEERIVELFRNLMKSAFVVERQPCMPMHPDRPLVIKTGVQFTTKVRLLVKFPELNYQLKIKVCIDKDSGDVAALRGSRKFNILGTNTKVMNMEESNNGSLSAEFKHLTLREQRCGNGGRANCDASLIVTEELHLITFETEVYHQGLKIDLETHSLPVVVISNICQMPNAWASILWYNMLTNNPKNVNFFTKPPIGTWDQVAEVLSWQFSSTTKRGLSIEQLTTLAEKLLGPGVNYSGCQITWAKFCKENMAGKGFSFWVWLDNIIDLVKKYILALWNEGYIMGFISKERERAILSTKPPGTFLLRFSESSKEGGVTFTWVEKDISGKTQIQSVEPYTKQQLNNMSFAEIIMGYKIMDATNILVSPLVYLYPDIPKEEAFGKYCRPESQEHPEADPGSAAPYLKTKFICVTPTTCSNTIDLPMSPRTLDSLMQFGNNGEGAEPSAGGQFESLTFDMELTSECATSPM
# How it was run: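 Endogenous STAT3-responsive cis-element activity was read in transiently transfected HepG2 cells after 24 h treatment. Reporter transcripts were quantified via RT-PCR and capillary electrophoresis, with DMSO as negative control and bidirectional curve fitting.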
# [10] = ATG_TA_CIS: Attagene CIS-FACTORIAL HepG2 Assay for human TA Basal Promoter (AID 2282964); details: HepG2 Attagene CIS-factorial TA basal promoter reporter; actives raise or lower the signal
# How it was run: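 Transient MRTU transfection of HepG2 preceded 24 h compound exposure. Reporter mRNA levels were then read by RT-PCR with capillary electrophoresis, and this background-control endpoint was fitted bidirectionally to DMSO.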
# [11] = ATG_TAL_CIS: Attagene CIS-FACTORIAL HepG2 Assay for human TAL Basal Promoter (AID 2282966); details: HepG2 Attagene cis-factorial TAL promoter reporter; actives raise or lower the signal;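 further: background control endpoint measuring basal TAL promoter reporter mRNA not a specific factor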
# How it was run: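 HepG2 cells transiently transfected with multiplexed cis-promoter reporter units, dosed 24 h. Reporter mRNA quantified by RT-PCR, 6-FAM labelling, HpaI digestion and capillary electrophoresis; TAL basal promoter serves as background control, fitted bidirectionally versus DMSO.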
# [12] = ATG_TGFb_CIS: Attagene CIS-FACTORIAL HepG2 Assay for human Transforming Growth Factor (TGF) (AID 2282967); details: HepG2 Attagene CIS TGFb reporter, mRNA transcription; actives raise or lower the signal
# How it was run: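 After a 24-hour incubation with compound, transfected HepG2 cells were lysed for RNA; reporter cDNA was amplified, fluorescently end-labeled and separated by CE. DMSO served as baseline for bidirectional fits.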
# [13] = ATG_VDRE_CIS: Attagene CIS-FACTORIAL HepG2 Assay for human Vitamin D Receptor Element (VDRE) (AID 2282968); details: HepG2 VDRE cis-reporter transcription, actives raise or lower the signal
# How it was run: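 Reporter mRNA induction, quantified by capillary electrophoresis of fluorescently labelled RT-PCR products, was read 24 h after dosing HepG2 cells carrying transiently transfected cis-regulated reporter units; gain or loss relative to DMSO.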
# [14] = biological target: Estrogen receptor (Homo sapiens) (UniProt P03372); test: ATG_ERa_TRANS: Attagene TRANS-FACTORIAL HepG2 Assay for human Estrogen Receptor alpha (ERa) (AID 2282970; active means hit-call score of the fitted dose curve at least 0.9, where 1 is the maximum); details: HepG2 Attagene TRANS ERa GAL4 reporter, mRNA
# Sequence of Estrogen receptor (Homo sapiens) (P03372 whole entry, looked up, the tested form may be a part): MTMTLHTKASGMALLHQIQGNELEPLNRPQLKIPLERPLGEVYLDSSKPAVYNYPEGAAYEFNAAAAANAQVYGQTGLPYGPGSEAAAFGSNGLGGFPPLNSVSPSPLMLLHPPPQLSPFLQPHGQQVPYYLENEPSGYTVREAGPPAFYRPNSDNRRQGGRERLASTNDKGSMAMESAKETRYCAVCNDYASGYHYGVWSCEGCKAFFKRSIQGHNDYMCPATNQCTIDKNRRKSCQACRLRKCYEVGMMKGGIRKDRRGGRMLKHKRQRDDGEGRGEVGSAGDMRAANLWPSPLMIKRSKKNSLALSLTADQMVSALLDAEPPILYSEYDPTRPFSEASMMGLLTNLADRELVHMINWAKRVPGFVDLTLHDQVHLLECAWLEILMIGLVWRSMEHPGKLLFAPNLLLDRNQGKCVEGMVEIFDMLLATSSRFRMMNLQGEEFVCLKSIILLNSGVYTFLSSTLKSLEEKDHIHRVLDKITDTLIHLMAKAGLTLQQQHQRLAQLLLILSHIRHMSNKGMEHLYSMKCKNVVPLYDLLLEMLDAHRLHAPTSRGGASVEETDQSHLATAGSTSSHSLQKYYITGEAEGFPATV
# How it was run: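 HepG2 cells transiently transfected with multiplexed GAL4-UAS reporter units read out chimeric NR-Gal4 activity. After 24 h compound exposure, reporter mRNA was quantified by RT-PCR, 6-FAM labeling, HpaI digestion and capillary electrophoresis, relative to DMSO.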
# [15] = biological target: Steroid hormone receptor ERR1 (Homo sapiens) (UniProt P11474); test: ATG_ERRa_TRANS: Attagene TRANS-FACTORIAL HepG2 Assay for human Estrogen-Related Receptor alpha (ERRa) (AID 2282971; active means hit-call score of the fitted dose curve at least 0.9, where 1 is the maximum); details: HepG2 Attagene TRANS reporter, ERRa transactivation
# Sequence of Steroid hormone receptor ERR1 (Homo sapiens) (P11474 whole entry, looked up, the tested form may be a part): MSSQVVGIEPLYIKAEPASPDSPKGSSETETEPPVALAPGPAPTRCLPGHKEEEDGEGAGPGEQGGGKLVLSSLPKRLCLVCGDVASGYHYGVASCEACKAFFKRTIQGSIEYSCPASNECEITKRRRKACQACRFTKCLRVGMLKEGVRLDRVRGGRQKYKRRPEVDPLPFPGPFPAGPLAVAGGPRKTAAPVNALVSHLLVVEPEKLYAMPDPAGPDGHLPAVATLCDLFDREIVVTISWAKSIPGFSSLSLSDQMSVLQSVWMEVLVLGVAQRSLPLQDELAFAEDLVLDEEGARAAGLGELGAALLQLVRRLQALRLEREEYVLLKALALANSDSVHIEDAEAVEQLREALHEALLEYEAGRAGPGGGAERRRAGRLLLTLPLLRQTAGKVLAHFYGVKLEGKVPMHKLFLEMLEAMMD
# How it was run: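 HepG2 cells transiently transfected with GAL4-UAS reporter units and chimeric NR-Gal4 constructs; after 24 hour compound incubation, reporter mRNA quantified by RT-PCR, fluorescent labelling and capillary electrophoresis, gain of signal versus DMSO.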
# [16] = biological target: X-box-binding protein 1 (Homo sapiens) (UniProt P17861); test: ATG_Xbp1_CIS: Attagene CIS-FACTORIAL HepG2 Assay for human X-box Binding Protein 1 (XBP1) (AID 2282972); details: HepG2 XBP1 cis-element reporter, Attagene multiplex; actives raise or lower the signal
# Sequence of X-box-binding protein 1 (Homo sapiens) (P17861 whole entry, looked up): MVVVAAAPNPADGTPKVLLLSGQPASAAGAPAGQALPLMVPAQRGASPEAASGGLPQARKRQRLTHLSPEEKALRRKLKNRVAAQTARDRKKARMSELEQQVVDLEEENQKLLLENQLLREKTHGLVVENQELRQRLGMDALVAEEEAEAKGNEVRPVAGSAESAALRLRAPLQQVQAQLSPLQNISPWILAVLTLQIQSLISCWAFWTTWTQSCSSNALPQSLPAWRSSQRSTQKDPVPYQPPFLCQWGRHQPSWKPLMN
# How it was run: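 HepG2 cells transiently transfected with multiple cis-element reporter units report endogenous TF activity; 24 h exposure, then reporter mRNA measured by RT-PCR, 6-FAM labelling, HpaI digestion and capillary electrophoresis. Bidirectional fitting versus DMSO.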
# [17] = ATG_M_19_TRANS: Attagene TRANS-FACTORIAL HepG2 Assay for M19 Transcription Factor (Internal Marker) (AID 2282974; active means hit-call score of the fitted dose curve at least 0.9, where 1 is the maximum); details: HepG2 Attagene TRANS-FACTORIAL M19 internal marker reporter
# How it was run: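 Measured here: internal-marker reporter transcript from HepG2 cells transfected with MRTUs, harvested at 24 h. cDNA PCR products were 6-FAM labelled by primer extension, cut with HpaI for 2 h at 37 C, and resolved by CE.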
# [18] = ATG_TCF_b_cat_CIS: Attagene CIS-FACTORIAL HepG2 Assay for human T-Cell-Factor with beta-catenin (TCF/b-cat) (AID 2282965); details: HepG2 TCF/beta-catenin cis-reporter transcription, actives raise or lower the signal
# How it was run: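 Measured: reporter mRNA in HepG2 transiently transfected with cis-promoter reporter units, 24 h after chemical addition. Fitting was bidirectional, DMSO as negative control.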
# [19] = ATG_GAL4_TRANS: Attagene TRANS-FACTORIAL HepG2 Assay for GAL4 (Internal Marker) (AID 2282976; active means hit-call score of the fitted dose curve at least 0.9, where 1 is the maximum); details: HepG2 Attagene TRANS GAL4 internal marker reporter
# How it was run: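 Background-control readout: GAL4-UAS reporter transcript in transiently transfected HepG2 cells after 24 h compound exposure. Measured by RT-PCR, 6-FAM primer extension, HpaI digest and capillary electrophoresis; gain-of-signal fit versus DMSO.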
# [20] = biological target: Nuclear receptor subfamily 1 group I member 3 (Homo sapiens) (UniProt Q14994); test: ATG_CAR_TRANS: Attagene TRANS-FACTORIAL HepG2 Assay for human Constitutive Androstane Receptor (CAR) (AID 2282969; active means hit-call score of the fitted dose curve at least 0.9, where 1 is the maximum;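 further: activators raise reporter mRNA above DMSO so AC50 marks induction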); details: HepG2 Attagene TRANS-FACTORIAL CAR reporter
# Sequence of Nuclear receptor subfamily 1 group I member 3 (Homo sapiens) (Q14994 whole entry, looked up, the tested form may be a part): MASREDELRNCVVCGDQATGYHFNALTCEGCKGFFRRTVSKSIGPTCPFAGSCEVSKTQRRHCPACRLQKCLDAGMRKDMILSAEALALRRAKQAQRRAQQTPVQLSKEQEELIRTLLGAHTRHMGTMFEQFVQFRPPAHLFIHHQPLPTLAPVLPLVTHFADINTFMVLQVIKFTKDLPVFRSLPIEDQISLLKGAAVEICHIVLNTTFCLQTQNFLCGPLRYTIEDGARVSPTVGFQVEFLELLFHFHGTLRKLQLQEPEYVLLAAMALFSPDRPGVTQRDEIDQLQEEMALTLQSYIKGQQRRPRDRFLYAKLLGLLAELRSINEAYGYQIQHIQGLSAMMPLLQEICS
# How it was run: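 Readout is reporter mRNA induction, quantified by fluorescent primer extension and capillary electrophoresis after RT-PCR. Cells were HepG2 transiently carrying chimeric NR-Gal4 constructs with GAL4-UAS reporters, treated for 24 h; activity scored upward from DMSO.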
smiles,measurement,setting,value
NC(=O)c1c(Cl)cccc1Cl,outcome,[1],inactive
same,outcome,[2],inactive
same,AC50,[3],0.104 µM (active)
same,outcome,[4],inactive
same,outcome,[5],inactive
same,outcome,[6],inactive
same,outcome,[7],inactive
same,outcome,[8],inactive
same,outcome,[9],inactive
same,outcome,[10],inactive
same,outcome,[11],inactive
same,outcome,[12],inactive
same,outcome,[13],inactive
same,outcome,[14],inactive
same,outcome,[15],inactive
same,outcome,[16],inactive
CCCCCCOc1ccc(O)cc1,outcome,[1],inactive
same,AC50,[2],33.4 µM (active)
same,AC50,[3],5.85 µM (active)
same,outcome,[4],inactive
same,outcome,[5],inactive
same,outcome,[6],inactive
same,outcome,[7],inactive
same,outcome,[8],inactive
same,outcome,[9],inactive
same,outcome,[11],inactive
same,outcome,[12],inactive
same,AC50,[13],33.4 µM (active)
same,AC50,[14],2.85 µM (active)
same,outcome,[16],inactive
same,outcome,[17],inactive
O=C(C=Cc1ccccc1)OCCCc1ccccc1,outcome,[1],inactive
same,outcome,[2],inactive
same,AC50,[3],19.9 µM (active)
same,outcome,[5],inactive
same,outcome,[6],inactive
same,outcome,[7],inactive
same,outcome,[8],inactive
same,outcome,[9],inactive
same,outcome,[10],inactive
same,outcome,[18],inactive
same,outcome,[11],inactive
same,outcome,[12],inactive
same,outcome,[13],inactive
same,AC50,[14],15.3 µM (active)
same,outcome,[16],inactive
same,outcome,[17],inactive
same,outcome,[19],inactive
Nc1ccc(O)c(N)c1,outcome,[1],inactive
same,outcome,[2],inactive
same,outcome,[3],inactive
same,outcome,[5],inactive
same,outcome,[6],inactive
same,outcome,[7],inactive
same,outcome,[8],inactive
same,outcome,[9],inactive
same,outcome,[10],inactive
same,outcome,[18],inactive
same,outcome,[11],inactive
same,outcome,[13],inactive
same,outcome,[15],inactive
same,outcome,[16],inactive
same,outcome,[17],inactive
same,outcome,[19],inactive
CC(=N[Si](C)(C)C)O[Si](C)(C)C,outcome,[1],inactive
same,outcome,[2],inactive
same,outcome,[3],inactive
same,outcome,[4],inactive
same,outcome,[6],inactive
same,outcome,[7],inactive
same,outcome,[8],inactive
same,outcome,[9],inactive
same,outcome,[10],inactive
same,outcome,[18],inactive
same,outcome,[12],inactive
same,outcome,[13],inactive
same,outcome,[14],inactive
same,outcome,[16],inactive
same,outcome,[17],inactive
same,outcome,[19],inactive
CC(=O)Nc1cc(S(=O)(=O)O)cc2cc(S(=O)(=O)O)c(N=Nc3ccccc3)c(O)c12,outcome,[1],inactive
same,outcome,[2],inactive
same,outcome,[3],inactive
same,outcome,[4],inactive
same,outcome,[6],inactive
same,outcome,[7],inactive
same,outcome,[8],inactive
same,outcome,[9],inactive
same,outcome,[10],inactive
same,outcome,[18],inactive
same,outcome,[11],inactive
same,outcome,[13],inactive
same,outcome,[20],inactive
same,outcome,[14],inactive
same,outcome,[16],inactive
same,outcome,[19],inactive
CCC(C)(CCCC(C)C)OC(C)=O (configuration not stated),outcome,[1],inactive
same,outcome,[2],inactive
same,outcome,[3],inactive
same,outcome,[4],inactive
same,outcome,[6],inactive
same,outcome,[7],inactive
same,outcome,[8],inactive
same,outcome,[9],inactive
same,outcome,[10],inactive
same,outcome,[18],inactive
same,outcome,[11],inactive
same,outcome,[12],inactive
same,outcome,[20],inactive
same,outcome,[14],inactive
same,outcome,[17],inactive
same,outcome,[19],inactive
